The nature of experiment [1]: NCI Yeast Anticancer Drug Screen. Data for the rad50 strain (AID 155).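 Also: 0% = growth of vehicle-only cultures of the same strain.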 Particulars: S. cerevisiae rad50 strain growth inhibition; at 50.0 µM; stronger effect = higher value. In a few lines: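 Cells are treated with compound, grown, and their growth is then scored against vehicle-only cultures of the same repair-deficient yeast strain.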
Experiment [2] in a line: NCI Yeast Anticancer Drug Screen. Data for the mec2-1 strain (AID 157). Particulars: S. cerevisiae mec2-1 strain, at 50.0 µM, stronger effect = higher value. The method in brief: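 Vehicle-treated cultures served as reference for growth inhibition of compound-exposed mec2-1 yeast.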
A short description of experiment [3]: NCI Yeast Anticancer Drug Screen. Data for the sgs1 mgt1 strain (AID 161).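 Also: 0% = growth of cultures given vehicle only.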 Conditions: S. cerevisiae sgs1 mgt1 strain, at 50.0 µM, stronger effect = higher value. In a few lines:
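Read-out: growth inhibition vs vehicle controls. Cells: mutant yeast strain deficient in DNA damage repair.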

Experiment [4] is described as follows: NCI Yeast Anticancer Drug Screen. Data for the cln2 rad14 strain (AID 165).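 Also: 0% = growth equal to vehicle treated cultures.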 Conditions: S. cerevisiae cln2 rad14 strain, at 50.0 µM, stronger effect = higher value. In a few lines: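 Each compound was tested on cln2 rad14 yeast. Inhibition of growth was calculated against vehicle-exposed controls.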
A short description of experiment [5]: NCI Yeast Anticancer Drug Screen. Data for the bub3 strain (AID 167). Conditions: S. cerevisiae bub3 mutant strain, at 50.0 µM, stronger effect = higher value. In a few lines: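 Part of a panel of yeast mutants defective in DNA damage repair or cell cycle regulation. Each strain is grown with compound, and inhibition is calculated relative to solvent-treated cultures.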

Experiment [6] is described as follows: NCI Yeast Anticancer Drug Screen. Data for the mlh1 rad18 strain (AID 175). Conditions: S. cerevisiae mlh1 rad18 strain growth inhibition; at 50.0 µM; stronger effect = higher value. In a few lines: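 Vehicle-treated cultures served as the reference for growth inhibition in a yeast strain carrying DNA damage repair alterations exposed to each compound.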

This is part of a sample that, as a whole, favours compounds with a hit. Of some 79,000 tested, about 15% had one in any assay. Values without a mark were called inactive. The source made the active and inactive calls. Rule as the data show it: active = growth inhibition above about 70%; inactive = the rest.

As to `[Cu].[NH2-].[NH2-].[NH2-].[NH2-]`, the growth inhibition was -21.8% in experiment [1]; -15.8% in experiment [2]; -23.1% in experiment [3]; -64.8% in experiment [4]; -4.05% in experiment [5]; -23.6% in experiment [6].
Take `CC(C)OP(=O)(OCCCO)C(Cl)Cl` (stereo not drawn): the growth inhibition was 0.35% in experiment [1]; 17.1% in experiment [2]; 1.1% in experiment [3]; 2.55% in experiment [4]; 3.75% in experiment [5]; 0.75% in experiment [6].
For the compound `CN(C)c1ccc(N=Nc2ccc([As](=O)(O)O)cc2)cc1`, the growth inhibition in experiment [1] was -23.1%; in experiment [2], -10.6%; in experiment [3], -11.8%; in experiment [4], -35.1%; in experiment [5], -5.15%; in experiment [6], -0.4%.
Regarding `CC1CNCCN1c1ccc(Cl)cc1` (stereo not drawn), the growth inhibition is 13.6% in experiment [1]; -20.8% in experiment [2]; 11.2% in experiment [3]; 20.1% in experiment [4]; 22.8% in experiment [5]; 6.15% in experiment [6].
With `Cc1cc(NC(=O)/C=C/c2ccc([N+](=O)[O-])cc2Cl)ccc1S(=O)(=O)F`, the growth inhibition in experiment [1] is -30.5%; in experiment [2] it was -8.5%; in experiment [3], -5.6%; in experiment [4] it was -17.4%; in experiment [5], 2.85%; in experiment [6], -32.5%.
Regarding `CN(C)P(=O)(CC(O)c1ccccc1)N(C)C` (stereo not drawn), the growth inhibition in experiment [1] was 18.6%; in experiment [2], -2.05%; in experiment [3] it was -14.5%; in experiment [4], -8.05%; in experiment [5] it was 8.5%; in experiment [6], 10.9%.
`Clc1ccc(NC2=NCCS2)cc1Cl`: the growth inhibition in experiment [1] was -9%; in experiment [2] it was -22.8%; in experiment [3] it was 41.4%; in experiment [4] it was -7.55%; in experiment [5], -3.05%; in experiment [6], 10.9%.
Consider `CCC1CC[N-]CC1.CCC1CC[N-]CC1.CCC1CC[N-]CC1.CCC1CC[N-]CC1.N#C[S-].N#C[S-].[Co]`, for which the growth inhibition in experiment [1] was 23.1%; in experiment [2], 16.9%; in experiment [3], 34%; in experiment [4] it was 15.3%; in experiment [5], 26.8%; in experiment [6], 24.8%.
For the compound `O=c1cc(N2CCNCC2)nc2ccccn12`, the growth inhibition in experiment [1] is 2.9%; in experiment [2] it was 4.4%; in experiment [3] it was 4.95%; in experiment [4] it was 1.4%; in experiment [5], 6.95%; in experiment [6], 6.35%.
In the case of `CC(Cc1ccc2c(c1)OCO2)NCC(O)c1ccc(O)c(O)c1` (stereo not drawn), the growth inhibition in experiment [1] is 14.6%; in experiment [2], -20.2%; in experiment [3] it was 18.2%; in experiment [4], 5%; in experiment [5], 32.2%; in experiment [6], 26.6%.
`CN1C(=O)N(C)C(O)C(Cl)(Cl)C1=O` (stereo not drawn): the growth inhibition was -4.75% in experiment [1]; 10.1% in experiment [2]; 13.6% in experiment [3]; 30.6% in experiment [4]; 26.1% in experiment [5]; 11.6% in experiment [6].
Consider `CCCCCC(C)C1C(=O)NC(=O)NC1=O` (stereo not drawn), for which the growth inhibition is 6.4% in experiment [1]; 12.9% in experiment [2]; 2.65% in experiment [3]; 5.7% in experiment [4]; 7.8% in experiment [5]; -6% in experiment [6].
For `S=C(N=Nc1ccccc1)NNc1ccccc1.[Ni]`, the growth inhibition in experiment [1] was 12.3%; in experiment [2] it was -15.3%; in experiment [3], 2%; in experiment [4] it was 6.25%; in experiment [5] it was 26.8%; in experiment [6] it was 0.5%.
With `O=[N+]([O-])c1ccc(N=Nc2ccc(N(CCCl)CCCl)cc2)cc1`, the growth inhibition was -4.8% in experiment [1]; 14.1% in experiment [2]; -1.25% in experiment [3]; -14.9% in experiment [4]; 5% in experiment [5]; 23.5% in experiment [6].
Take `CC(=O)Nc1ccc2c(c1)C(=O)c1cc(NC(C)=O)ccc1-2`: the growth inhibition in experiment [1] is 24.4%; in experiment [2] it was -10.1%; in experiment [3], -13.6%; in experiment [4], 1.55%; in experiment [5] it was -2.75%; in experiment [6], -7.5%.
Consider `COc1ccc2c(c1O)-c1cc(O)cc3c1C(C2)N(CCCl)CC3` (stereo not drawn), for which the growth inhibition is 63.4% in experiment [1]; 29.1% in experiment [2]; 64.6% in experiment [3]; 15.8% in experiment [4]; -10.3% in experiment [5]; 48.7% in experiment [6].
Consider `CCC[CH2][Sn]([Cl])([Cl])[CH2]CCC.c1ccncc1`, for which the growth inhibition is 95.5% (active) in experiment [1]; 97.5% (active) in experiment [2]; 98.2% (active) in experiment [3]; 98.3% (active) in experiment [4]; 98.2% (active) in experiment [5]; 98% (active) in experiment [6].
As to `COc1ccc(C(=O)O[C@H]2CC[C@@]3(C)[C@@H]4CC[C@H]5[C@]6(O)C[C@H](O)[C@@]7(O)[C@@H](CN8C[C@@H](C)CC[C@H]8[C@@]7(C)O)[C@]6(O)C[C@@]53OC24O)cc1OC`, the growth inhibition in experiment [1] was -16.7%; in experiment [2] it was -32%; in experiment [3], -28.9%; in experiment [4] it was 6.4%; in experiment [5], -28.8%; in experiment [6] it was -5.15%.
Turning to `CC(Cl)CNC1CCCCC1` (stereo not drawn), the growth inhibition in experiment [1] is 6%; in experiment [2] it was -3.5%; in experiment [3], -8.95%; in experiment [4], -10.6%; in experiment [5] it was -0.95%; in experiment [6], -0.9%.
Consider `ClCCN(CCCl)c1ccc(/C=N/N=C2c3ccccc3-c3ccccc32)cc1`, for which the growth inhibition was -21.6% in experiment [1]; -7.05% in experiment [2]; -6.2% in experiment [3]; -2.95% in experiment [4]; -18.9% in experiment [5]; -4.5% in experiment [6].
For the compound `CCCC[N+]1(C)CCC(OC(=O)C(O)(c2ccccc2)C2CCCC2)C1` (stereo not drawn), the growth inhibition in experiment [1] is 15.6%; in experiment [2] it was 5.25%; in experiment [3], 5.3%; in experiment [4], -32.8%; in experiment [5], -6.3%; in experiment [6], -5.5%.
As for `CCN1C(=O)CC(=O)N(CC)C1=S`, the growth inhibition was 24.4% in experiment [1]; -12.4% in experiment [2]; -8.55% in experiment [3]; 12.2% in experiment [4]; 8.45% in experiment [5]; 21.2% in experiment [6].
In the case of `CC(=N/O)/C(C)=N\O`, the growth inhibition was 21% in experiment [1]; 14.8% in experiment [2]; 5.7% in experiment [3]; 13.4% in experiment [4]; -0.4% in experiment [5]; 40.3% in experiment [6].
Turning to `[C-]#[O+].[C-]#[O+].[C-]#[O+].[Cr].c1ccc(P(CC[PH+](CC[PH+](CC[PH+](c2ccccc2)c2ccccc2)c2ccccc2)c2ccccc2)c2ccccc2)cc1` (stereo not drawn), the growth inhibition was 36.3% in experiment [1]; 13.6% in experiment [2]; 41.5% in experiment [3]; 18.6% in experiment [4]; 33.8% in experiment [5]; 37.8% in experiment [6].
On to `CN(C)CC#CCN(C)C`, for which the growth inhibition in experiment [1] is 28.1%; in experiment [2], 5%; in experiment [3] it was -1%; in experiment [4] it was -10.8%; in experiment [5] it was 0.45%; in experiment [6] it was 7.2%.
Turning to `O=C(Cc1ccc(N(CCCl)CCCl)cc1)NC1CCCC1`, the growth inhibition was -0.05% in experiment [1]; -16.6% in experiment [2]; -13.9% in experiment [3]; -22.9% in experiment [4]; -2.3% in experiment [5]; 18.1% in experiment [6].
For the compound `O=C1NCCCC1(Cl)Cl`, the growth inhibition in experiment [1] was 4.75%; in experiment [2], -1.25%; in experiment [3], 4.2%; in experiment [4] it was -16.3%; in experiment [5] it was -10.6%; in experiment [6] it was 13.2%.
For the compound `CC(C)OP(=O)(OC(C)C)/C(C#N)=C/c1ccco1`, the growth inhibition in experiment [1] is -23.9%; in experiment [2] it was -51%; in experiment [3], -23.6%; in experiment [4], -32.2%; in experiment [5] it was -20.1%; in experiment [6], -31.9%.
For `CC(O)CN(CCN(CC(C)O)CC(C)O)CC(C)O.[Cl-].[Zn+2]` (stereo not drawn), the growth inhibition in experiment [1] was 14.9%; in experiment [2], 9.25%; in experiment [3], 17.4%; in experiment [4], 10.7%; in experiment [5] it was 8.8%; in experiment [6], 6.1%.
Regarding `CCNc1ccc([N+](=O)[O-])cc1[N+](=O)[O-]`, the growth inhibition in experiment [1] was 11.3%; in experiment [2], 16.9%; in experiment [3] it was 7.45%; in experiment [4] it was 4.5%; in experiment [5], -6.4%; in experiment [6], 5.9%.
On to `CC(C)(C)N1COC2CCCCC21` (stereo not drawn), for which the growth inhibition in experiment [1] was 17.4%; in experiment [2], -3.2%; in experiment [3], 4.65%; in experiment [4], -4.25%; in experiment [5], 16.4%; in experiment [6], 14.6%.
Regarding `CN(C)Cc1c[nH]c2ccc(F)cc12`, the growth inhibition in experiment [1] is -27%; in experiment [2] it was -13.8%; in experiment [3], -15.2%; in experiment [4] it was 5.65%; in experiment [5], -11.8%; in experiment [6], -16.9%.
`ClCc1ccc(Cl)c(Cl)c1`: the growth inhibition in experiment [1] is 16.1%; in experiment [2] it was 3.8%; in experiment [3] it was -3.05%; in experiment [4], 10.4%; in experiment [5] it was 1.5%; in experiment [6] it was -20.4%.
